Screening data (PubChem BioAssay)
EWS-Fli inh = inhibitors of EWS/Fli oncoprotein transcriptional activity; inhibition, % at 12.6 µM; A673 NR0B1-luciferase reporter, viability-normalised; 350,000 compounds, 0.67% hits;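 active = mean inhibition of at least 50% after viability correction, with every replicate also passing that limit; inconclusive = mean reaches 50% but only one of two replicates passes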;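 also: firefly luciferase signal divided by Alamar Blue viability fluorescence both relative to DMSO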
FXN GAA850 act = activators of GAA850 frataxin (FXN) promoter. HEK293 lucGAA850 FXN promoter luciferase reporter, 24 h; percent of 10 µM SAHA response. activation, % at 6 µM. 360,000 compounds, 0.56% hits;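 active = activation above the average of all compounds screened plus 3 SD, cutoff fixed separately per campaign, cut at about 7.5% in these data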
F508del corr = CFTR F508del correction in bronchial cells; AID 720511; activity (quench increase), % at 7.58 µM; 350,000 compounds, 0.36% hits; CFBE cells, YFP halide quenching; stimulated with forskolin plus potentiator P3; % fluorescence drop versus neutral controls;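 active = mean added fluorescence quench of at least 8% versus neutral control, with both replicates also reaching 8%; inconclusive = only one of the mean or replicate conditions met; inactive = mean below 8% and not both replicates reaching 8%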;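 also: cells transiently co-express mutant CFTR-F508del with the halide-sensitive YFP; corrector assay measuring rescue of mutant channel to the surface after 24 h compound exposure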
HIV Env fusion = HIV envelope-mediated fusion inhibition; HeLa-JRFL Env/CEM21 cell fusion, luciferase; inhibition, % at 12.3 µM; 360,000 compounds, 1.1% hits; AID 651610;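 active = mean replicate inhibition score of at least 50 and every replicate individually at or above 50; inconclusive = only one of the two criteria met; inactive = mean below 50 and not all replicates reaching 50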
PAX8 inh HTS = inhibitors of PAX8 transcriptional activity in RMG-I cells | RMG-I TPO-luciferase reporter, SteadyGlo, 24 h | inhibition, % at 12.6 µM | 360,000 compounds, 1.2% hits;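 active = mean replicate inhibition at least 60% with every replicate also reaching 60%; inconclusive = only one of the two criteria is met; inactive = mean below 60% and not all replicates reaching 60%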;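 also: luciferase light reporting Pax8 driven TPO promoter activity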
Numbers stand for hits; . = inactive; ? = inconclusive; / = no result shown; ! = not active in a repeat; [ ] = remark or other dose. A selection: hits, their analogues and other compounds. The true share with any hit is near 2.5%.

SMILES	EWS-Fli inh	FXN GAA850 act	F508del corr	HIV Env fusion	PAX8 inh HTS
O=C(C[C@@H]1CC[C@H]2[C@@H](COC[C@@H](O)CN2S(=O)(=O)c2cccc(Cl)c2)O1)N1CCOCC1	.	/	.	/	.
C[C@@H]1CN([C@H](C)CO)C(=O)c2cccc(NC(=O)Nc3cccc4ccccc34)c2O[C@H]1CN(C)C(=O)Nc1ccc(C(F)(F)F)cc1	.	/	.	.	81
C[C@H](CO)N1C[C@H](C)[C@@H](CN(C)Cc2ccc(C(F)(F)F)cc2)Oc2ccc(NS(=O)(=O)c3cn(C)cn3)cc2CC1=O	.	/	.	.	.
CC(C)c1ccccc1-n1c(SCC(=O)N2CCc3ccccc3C2)nc2ccccc2c1=O	.	.	.	59.9	.
CCCNC(=O)C[C@H]1C[C@H]2c3cc(NC(=O)CN(C)C)ccc3O[C@H]2[C@H](CO)O1	.	/	.	88.8[16.7 µM]	.
CCCCCc1ccc(-c2ccc(/C=C/C(=O)O)cc2)nc1	/	.	/	.	.
COC(=O)/C(=C\Nc1ccc(Cl)cc1Cl)NC(=O)c1ccc(OC)cc1	53	.	.	.	.
COc1cccc(CN2CCC2(C)C(=O)Nc2cccc(Oc3ccccc3)c2)c1OC (stereo not drawn)	.	.	.	85.9	.
Cc1ccc(Cc2cnc(NC(=O)c3ccco3)s2)cc1	/	.	/	/	/
O=C(NCc1cccc(F)c1)[C@H]1[C@H](CO)[C@H]2Cn3c(ccc(-c4ccncc4)c3=O)[C@@H]1N2CC1CC1	.	/	.	/	.
C[C@H](CO)N1C[C@H](C)[C@H](CN(C)Cc2ccc(C(F)(F)F)cc2)OCCCC[C@H](C)Oc2ccc(NC(=O)CCCN(C)C)cc2C1=O	68	/	.	.	.
C[C@H]1CCCCO[C@@H](CN(C)C(=O)Nc2ccc(F)cc2)[C@@H](C)CN([C@@H](C)CO)C(=O)c2cc(NC(=O)Nc3ccc(C(F)(F)F)cc3)ccc2O1	.	/	.	.	.
C[C@@H]1CN([C@@H](C)CO)C(=O)c2cc(NC(=O)c3ccccc3)ccc2O[C@@H](C)CCCCO[C@@H]1CN(C)Cc1ccc(C(F)(F)F)cc1	.	.	.	.	77!
COc1ccc(C2N(C(C)=O)CCN2S(=O)(=O)c2ccc(C)cc2)cc1 (stereo not drawn)	.	.	.	.	.
Cc1ccc2nc3ccc(N4CCCCCCC4)nn3c(=O)c2c1	/	.	/	.	.
O=C(NCc1ccccc1)C(=O)Nc1cccc(C(=O)O)c1	57	.	.	.	.
Cc1ccc(S(=O)(=O)CC(CN2CCCCC2)N2CCCCC2)cc1 (stereo not drawn)	.	.	.	.	90
CCOC(=O)/C=C1/SCC(=O)N1CC(=O)NC12CC3CC(CC(C3)C1)C2	.	.	.	57	/
CC(C)Oc1ccc(S(=O)(=O)N2CCOCC2)cc1NC(=O)CCCSc1ccccc1	.	.	8.4	.	.
COc1cccc(S(=O)(=O)N[C@@H]2CC[C@H](CCn3cc(-c4ccccc4)nn3)O[C@@H]2CO)c1	52.7	/	.	.	.
COc1ccc(NC(=O)N(C)C[C@H]2OCCCC[C@H](C)Oc3ccc(NS(=O)(=O)c4c(C)noc4C)cc3C(=O)N([C@@H](C)CO)C[C@H]2C)cc1	.	/	.	.	.
C[C@@H]1CN([C@H](C)CO)C(=O)c2cc(NC(=O)Nc3ccccc3)ccc2O[C@H]1CN(C)C(=O)Nc1ccc2c(c1)OCO2	.	/	.	.	/
COc1ccc(CNC(=O)N(C)C[C@@H]2OCc3ccccc3-c3c(n(C)c4ccccc34)C(=O)N([C@H](C)CO)C[C@H]2C)cc1	.	/	.	.	.
C[C@@H]1CN([C@@H](C)CO)C(=O)c2cc(C#CC3(O)CCCC3)cnc2O[C@@H]1CN(C)C(=O)C1CCOCC1	.	/	.	/	.
CC(C)CC#Cc1ccc2c(c1)O[C@H](CN(C)Cc1ccccn1)[C@H](C)CN([C@@H](C)CO)S2(=O)=O	.	/	/	.	.
SMILES	EWS-Fli inh	FXN GAA850 act	F508del corr	HIV Env fusion	PAX8 inh HTS
O=C(CC1SC(=Nc2cccc3ccccc23)N(Cc2ccccn2)C1=O)Nc1ccccc1Br (stereo not drawn)	.	.	.	/	96
O=C(Nc1ccc(Cl)cc1)c1ccc(S(=O)(=O)N2CCOCC2)cc1	.	.	.	.	.
O=C(Nc1ccccc1)N1CCCCN2[C@H](CO)[C@H](c3ccc(C#Cc4ccccn4)cc3)[C@H]2C1	.	/	.	/	.
O=C(CN1CCOCC1)N[C@@H]1CC[C@@H](CCn2cc(C3CC3)nn2)O[C@@H]1CO	.	/	.	.	.
COc1cccc(S(=O)(=O)Nc2ccc3c(c2)C(=O)N(C)C[C@H](OC)[C@@H](C)CN(Cc2ccccc2F)[C@@H](C)CO3)c1	.	/	.	/	65
CCC(=O)N(C)C[C@@H]1Oc2cc(C3=CCCCC3)ccc2S(=O)(=O)N([C@@H](C)CO)C[C@@H]1C	.	/	.	.	/
CC1CC(NS(=O)(=O)c2cc3c4c(c2)CCN4C(=O)CC3)CC(C)(C)C1 (stereo not drawn)	.	.	.	61	.
O=C(Nc1ccc(F)cc1)N1CCCCN2[C@@H](CO)[C@@H](c3ccc(-c4cccc(F)c4)cc3)[C@@H]2C1	72.4	/	.	/	105.9
C[C@@H]1CCCCO[C@@H](CN(C)Cc2ccncc2)[C@H](C)CN([C@H](C)CO)C(=O)c2cc(NC(=O)Nc3ccc(C(F)(F)F)cc3)ccc2O1	.	/	.	.	99
CCCOc1ccccc1C1NC(=O)NC(C)=C1C(=O)OCc1ccccc1 (stereo not drawn)	/	.	/	/	/
COc1ccccc1-n1c(SCC(=O)NCc2ccc3c(c2)OCO3)nc2cc([N+](=O)[O-])ccc21	.	.	.	/	.
CN1C(=O)c2cc(NC(=O)c3cccc(F)c3)ccc2OC[C@H]2O[C@H](CC(=O)NCc3ccccc3Cl)CC[C@H]21	.	/	.	/	.
C=CCC[C@H](Cc1ccc(F)cc1)C(=O)OC[C@@H](NC(=O)[C@H](CC=C)CC(=O)NCCO)C(C)(C)C	.	.	.	90.1	.
Cc1ccc(N2CCN(c3ncccc3[N+](=O)[O-])CC2)c(C)c1	.	.	.	.	.
CC(=O)C1=C(C)NC(=S)NC1c1ccccc1 (stereo not drawn)	.	/	.	74	.
C[C@@H]1CCCCO[C@@H](CN(C)S(=O)(=O)c2cccs2)[C@H](C)CN([C@H](C)CO)C(=O)c2cc(NS(=O)(=O)c3ccc(F)cc3)ccc2O1	.	/	.	.	.
Cc1cc(C(=O)Nc2cccc3c2O[C@@H](CN(C)Cc2ccc(C(=O)Nc4ccccc4N)cc2)[C@@H](C)CN([C@@H](C)CO)C3=O)n(C)n1	.	/	.	/	/
Cc1ccc(S(=O)(=O)Nc2ccc3c(c2)C(=O)N([C@H](C)CO)C[C@@H](C)[C@@H](CN(C)Cc2ccc(C(F)(F)F)cc2)OCCCC[C@H](C)O3)cc1	.	/	.	?	95.7
O=C(c1cccnc1)N1CC[C@@H]2[C@H](CO)Nc3ccc(C4=CCCCC4)cc3[C@@H]21	/	/	8.1	/	/
CNc1nc(NCc2ccccc2)c2ccccc2n1	.	.	.	.	.
CN1c2ccc(-c3ccc(F)cc3)cc2[C@H]2[C@H](CCN2S(=O)(=O)c2cccc(F)c2)[C@@H]1CO	.	/	14	/	.
O=C(Cc1ccccc1)N1CC[C@@H]2[C@@H](CO)Nc3ccc(-c4ccccc4)cc3[C@@H]21	.	/	.	/	.
Cc1ccc(Cn2ccsc2=NC(=O)CCl)cc1	.	.	.	?	114
Cc1cc(O)c(-c2cc(C(=O)Nc3ccc(S(=O)(=O)N4CCOCC4)cc3)[nH]n2)cc1C	/	.	/	.	73
O=C(COc1ccc(F)cc1Cl)Nc1cccc(S(=O)(=O)N2CCCCCC2)c1	.	.	8.8	/	.
